Among the data in PubChem BioAssay (NCI) are growth values, retold here.

The panel holds about 83,000 compounds, 20% with a hit somewhere; the sample as a whole holds those more often.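 96-well plates, one dose, 48 hours. Percent growth reported; active if below 10.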 The source made the active and inactive calls.

The subject of the test is MDA-MB-468 breast. The test can be described thus: NCI-60 one-dose screen, 48 h (100 = growth as untreated, 0 = no growth, -100 = all killed). The following applies: 10 µM unless noted.
As for `N#Cc1nnn(-c2ccc(S(N)(=O)=O)cc2)c1NC(=O)CCl`, the growth is 98.7% (inactive).

As for `COc1ccc(N2CCN(C3=C(Cl)C(=O)c4ncccc4C3=O)CC2)cc1`, the growth is -57.8% (active).

For `COc1cc(/C=N/NC(=O)c2ccccc2Nc2cccc(C(F)(F)F)c2)ccc1O`, the growth is 28.3% (inactive).

Consider `O=S(=O)(NCc1ccccc1)c1ncnc2nc[nH]c12`, for which the growth was 108% (inactive).

As to `CCc1c(C(=O)NCc2c(O)ccc3cccc(O)c23)[nH]c(C)c1C(C)=O`, the growth was 18.5% (inactive).

Turning to `COc1ccc(OC)c(/C=C/C(=O)N/N=C/c2ccc(Cl)cc2)c1`, the growth was -4.03% (active).

For the compound `COc1cccc(-c2nc(-c3ccc(NC(=O)OC(C)C)cc3)[nH]c2-c2ccnc(Br)c2)c1`, the growth is 18.2% (inactive).

In the case of `N#Cc1c(-c2ccccc2)cc(-c2ccccc2)n(CC(=O)NO)c1=O`, the growth is 43.5% (inactive).

Turning to `CC[N+](C)(C)N`, the growth was 95.9% (inactive).

For the compound `Cn1cc(C2=C(c3coc4cc(Br)ccc34)C(=O)NC2=O)c2ccccc21`, the growth was 5.23% (active).

Regarding `CC(C)(C)CC(C)(C)Nc1c(-c2ccc(C(F)(F)F)cc2)nc2cnccn12`, the growth was 100% (inactive).

In the case of `O=C(CC(C(=O)c1ccccc1)N1CCN(Cc2ccccc2)CC1)c1ccccc1` (stereo not given), the growth was 70.1% (inactive).

On to `COC(=O)CCCNc1c(-c2c(O)c(O)cc3c(O)c(-c4c(C)cc5c(-c6nc7ccccn7c6NCCCC(=O)OC)c(O)c(O)cc5c4O)c(C)cc23)nc2ccccn12`, for which the growth was 26.9% (inactive).

On to `CN(C)c1ccc(/C=C\N=Nc2ccc(Br)cc2)cc1`, for which the growth was 106% (inactive).

Turning to `O=C1NC(=O)c2ncccc21`, the growth is 93.8% (inactive).

For `CC(=O)CC/C=C(\C)[C@H](O)[C@H](C)C(=O)O[C@H]1C[C@H](C)C=C2C=C[C@@]3(C)O[C@@H](O)CC(=O)[C@]3(C)[C@H]21`, the growth is -65.4% (active).

In the case of `COc1ccc2c(c1)/C(=N/c1n[nH]c(=S)s1)C(=O)N2`, the growth is 17.1% (inactive).

Consider `COCCOC(C)C(/C=N/NC(N)=S)=N/NC(N)=S` (stereo not given), for which the growth was 7.98% (active).

As to `C=C1CCC2C(C)(CO)C(O)CCC2(C)C1CC(NCc1ccccc1)C1=CCOC1=O` (stereo not given), the growth was 98.9% (inactive).

As to `CC(=O)O.CC(=O)O.O.[Fe]`, the growth is 100% (inactive).

Regarding `Cc1ccc(Nc2c(C(N)=O)cnc3ccc(-c4csc(N)n4)cc23)cc1`, the growth was 83.9% (inactive).

On to `C#CCOC(=O)/C=C/c1cn(-c2ccccc2)nc1-c1ccc(OC)cc1`, for which the growth was 101% (inactive).

Take `Cc1nc(Nc2ccccn2)sc1C(=O)/C=C/c1ccc(Br)cc1`: the growth was 27.3% (inactive).

As for `Cc1nc(Cl)c2c(n1)N(C)c1ccc(Cl)cc1C(C)C2` (stereo not given), the growth was 67.1% (inactive).

Regarding `Cc1cccc(NC(=O)c2sc3nc4c(cc3c2N)C(=O)CCC4)c1`, the growth is 33.1% (inactive).

`CCS(=O)(=O)OCCCl`: the growth is 94.9% (inactive).

With `COc1ccc(-c2nc(Nc3nc4ccccc4[nH]3)nc(N)c2C#N)cc1`, the growth is 121% (inactive).

`Cn1c(=O)cc(NC(=O)CN2CCN(c3cc4c(cc3F)c(=O)c(C(=O)O)cn4C3CC3)CC2)[nH]c1=O`: the growth is 92.6% (inactive).

With `CC(C)(C)c1ccc(O)c(Cc2cc(C(C)(C)C)ccc2O)c1`, the growth is 119% (inactive).

As for `COc1cc(/C=C/c2cc(/C=C/c3ccc(O)c(OC)c3)nc(N)n2)ccc1O`, the growth was -35% (active).

Take `CCOC(=O)c1cnc2ccc(Cl)cc2c1NCCCN(C)C`: the growth is -31.3% (active).

For the compound `Nc1cccc(S(=O)(=O)c2cccc(N)c2)c1`, the growth was 119% (inactive).

On to `COC(c1ccc2ccccc2c1)C(C)C(F)F` (stereo not given), for which the growth was 99.7% (inactive).

Take `Cc1ccc(CNc2ccc3nc(CCC4CCCCC4)[nH]c3c2)cc1`: the growth is -13.2% (active).

As to `Cc1c2c(cc[n+]1Cc1ccc(F)cc1)c1ccc(OCc3cccc(F)c3)cc1n2Cc1cccc(F)c1`, the growth is -85.6% (active).

Take `CC(C)c1nc2ccccc2n1CC(=O)N/N=C/c1cccc(O)c1`: the growth was 98.4% (inactive).

Take `Cn1cc(C(=O)c2nc(-c3c[nH]c4ccccc34)no2)c2cc(F)ccc21`: the growth is 63% (inactive).

As for `CCN(CCO)CCCOc1ccc2c(Nc3cc(CC(=O)Nc4cccc(F)c4)[nH]n3)ncnc2c1`, the growth is 36.7% (inactive).

`O=C(Nc1ccc2cc3ccc(NC(=O)NC4CCCCC4)cc3nc2c1)NC1CCCCC1`: the growth is 105% (inactive).

As for `CCCCCC(C)c1ccc(O)c(C)c1` (stereo not given), the growth was 101% (inactive).
